# Paper PMC7862700, “An all-to-all approach to the identification of sequence-specific readers for epigenetic DNA modifications on cytosine”
# Columns and labels:
# Assay in all cases: DAPPL (digital affinity profiling via proximity ligation, sequencing); 10 mM Tris-HCl pH 7.5, 50 mM NaCl, 1 mM DTT, 4% glycerol, room temperature, 30 min; GST-TFs on glutathione beads, 16-mer random dsDNA library, 0.1% formaldehyde crosslink after washing; high values mean tight binding
# Conditions in all cases: protein: recombinant; tags: N-terminal GST; dsDNA, one strand shown
# FLI1 = molecular target: T1, FLI1 (Homo sapiens, UniProt Q01543 1-452)
# T1 sequence: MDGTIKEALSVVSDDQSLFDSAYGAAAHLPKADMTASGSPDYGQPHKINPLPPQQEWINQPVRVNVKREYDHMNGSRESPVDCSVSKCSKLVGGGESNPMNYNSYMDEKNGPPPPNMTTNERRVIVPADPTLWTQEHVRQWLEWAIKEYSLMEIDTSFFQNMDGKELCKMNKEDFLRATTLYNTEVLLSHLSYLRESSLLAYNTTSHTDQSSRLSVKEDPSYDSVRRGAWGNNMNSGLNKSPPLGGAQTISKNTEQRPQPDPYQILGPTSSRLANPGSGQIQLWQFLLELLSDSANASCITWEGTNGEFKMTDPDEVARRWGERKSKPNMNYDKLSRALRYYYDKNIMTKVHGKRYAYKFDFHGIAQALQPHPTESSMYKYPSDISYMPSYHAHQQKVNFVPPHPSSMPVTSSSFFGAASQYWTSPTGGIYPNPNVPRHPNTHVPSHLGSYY
# Summary of the method: (§1)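 Binding signal is each hexamer's read frequency for a factor divided by its frequency in the tag-only sample. The factors were GST-fused human transcription factors from yeast, captured on glutathione beads, DNA-barcoded and pooled with that sample. Pools were incubated with 200 nmole of a random double-stranded 16-mer DNA library in Tris/NaCl/DTT/glycerol buffer at room temperature for 30 min, then washed, crosslinked with 0.1% formaldehyde, proximity-ligated with BsaI/T4 ligase (1 h, 37 °C), PCR-amplified and sequenced on an Illumina NextSeq500.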
# ELK1 = molecular target: T2, ELK1 (Homo sapiens, UniProt P19419 1-428)
# T2 sequence: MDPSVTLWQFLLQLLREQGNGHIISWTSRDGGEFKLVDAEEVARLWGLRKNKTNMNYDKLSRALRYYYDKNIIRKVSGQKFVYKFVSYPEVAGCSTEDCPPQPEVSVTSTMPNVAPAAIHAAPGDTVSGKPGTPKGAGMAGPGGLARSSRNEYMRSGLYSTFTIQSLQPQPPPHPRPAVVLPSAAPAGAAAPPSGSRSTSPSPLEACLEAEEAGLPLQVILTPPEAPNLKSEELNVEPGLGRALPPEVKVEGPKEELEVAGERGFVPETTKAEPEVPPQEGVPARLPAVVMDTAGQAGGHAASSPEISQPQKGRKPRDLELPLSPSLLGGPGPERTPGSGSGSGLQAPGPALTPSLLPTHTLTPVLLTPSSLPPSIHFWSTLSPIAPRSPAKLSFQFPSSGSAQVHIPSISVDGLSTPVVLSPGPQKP
# Summary of the method: as §1
# GABPA = molecular target: T3, GABPA (Homo sapiens, UniProt Q06546 1-454)
# T3 sequence: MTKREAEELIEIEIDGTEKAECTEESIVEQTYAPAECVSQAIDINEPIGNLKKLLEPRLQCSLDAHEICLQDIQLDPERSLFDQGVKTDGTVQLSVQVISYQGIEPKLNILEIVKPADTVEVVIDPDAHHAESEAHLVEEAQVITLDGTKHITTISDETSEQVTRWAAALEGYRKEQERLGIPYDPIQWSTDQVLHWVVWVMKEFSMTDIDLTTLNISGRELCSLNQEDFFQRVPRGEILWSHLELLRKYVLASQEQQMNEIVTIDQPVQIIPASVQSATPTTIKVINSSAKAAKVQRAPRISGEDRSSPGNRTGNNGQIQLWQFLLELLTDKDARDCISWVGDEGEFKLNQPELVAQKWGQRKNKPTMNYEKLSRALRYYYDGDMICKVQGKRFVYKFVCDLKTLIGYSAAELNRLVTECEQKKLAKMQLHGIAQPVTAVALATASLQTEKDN
# Summary of the method: as §1
# ERG = molecular target: T4, ERG (Homo sapiens, UniProt P11308 1-479)
# T4 sequence: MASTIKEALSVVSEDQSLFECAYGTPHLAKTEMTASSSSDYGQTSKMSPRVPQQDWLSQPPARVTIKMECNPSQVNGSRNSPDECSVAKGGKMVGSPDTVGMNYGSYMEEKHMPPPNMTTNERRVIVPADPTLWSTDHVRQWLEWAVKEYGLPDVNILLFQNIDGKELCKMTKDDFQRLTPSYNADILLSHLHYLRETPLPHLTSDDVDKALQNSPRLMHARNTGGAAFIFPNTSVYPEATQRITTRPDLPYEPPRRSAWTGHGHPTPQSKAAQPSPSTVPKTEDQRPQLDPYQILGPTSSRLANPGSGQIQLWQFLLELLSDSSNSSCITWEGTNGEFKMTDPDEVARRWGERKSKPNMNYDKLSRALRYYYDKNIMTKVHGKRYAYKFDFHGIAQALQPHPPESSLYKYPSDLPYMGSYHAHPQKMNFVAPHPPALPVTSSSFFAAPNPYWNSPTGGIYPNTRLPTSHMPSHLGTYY
# Summary of the method: as §1
# ELF1 = ELF1 (Homo sapiens, UniProt P32519 1-619)
# Summary of the method: as §1
# EHF = molecular target: T5, EHF (Homo sapiens, UniProt Q9NZC4 1-300)
# T5 sequence: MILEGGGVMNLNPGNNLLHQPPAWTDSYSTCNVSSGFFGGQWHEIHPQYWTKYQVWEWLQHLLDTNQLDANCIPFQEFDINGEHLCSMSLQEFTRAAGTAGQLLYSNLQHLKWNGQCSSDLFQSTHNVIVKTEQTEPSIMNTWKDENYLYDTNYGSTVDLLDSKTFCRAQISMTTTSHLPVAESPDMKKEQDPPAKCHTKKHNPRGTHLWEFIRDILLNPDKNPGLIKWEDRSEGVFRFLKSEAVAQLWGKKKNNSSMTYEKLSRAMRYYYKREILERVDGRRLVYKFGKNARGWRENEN
# Summary of the method: as §1
# SPI1 = SPI1 (Homo sapiens, UniProt P17947 1-270)
# Summary of the method: as §1
# SPIB = SPIB (Homo sapiens, UniProt Q01892 1-262)
# Summary of the method: as §1
# ELK3 = molecular target: T6, ELK3 (Homo sapiens, UniProt P41970 1-407)
# T6 sequence: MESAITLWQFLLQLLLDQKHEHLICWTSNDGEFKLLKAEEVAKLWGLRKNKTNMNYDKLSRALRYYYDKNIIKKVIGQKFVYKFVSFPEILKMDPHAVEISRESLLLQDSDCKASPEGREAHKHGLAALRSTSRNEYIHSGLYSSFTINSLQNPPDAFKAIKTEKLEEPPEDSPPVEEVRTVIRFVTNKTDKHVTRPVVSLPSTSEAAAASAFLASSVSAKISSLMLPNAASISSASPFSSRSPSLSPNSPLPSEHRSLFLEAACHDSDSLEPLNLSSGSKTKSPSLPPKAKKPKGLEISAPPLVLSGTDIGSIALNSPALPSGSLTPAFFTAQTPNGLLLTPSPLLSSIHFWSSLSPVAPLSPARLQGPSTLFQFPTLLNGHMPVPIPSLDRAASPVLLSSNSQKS
# Summary of the method: as §1
# ELF1, sequence (P32519 whole entry): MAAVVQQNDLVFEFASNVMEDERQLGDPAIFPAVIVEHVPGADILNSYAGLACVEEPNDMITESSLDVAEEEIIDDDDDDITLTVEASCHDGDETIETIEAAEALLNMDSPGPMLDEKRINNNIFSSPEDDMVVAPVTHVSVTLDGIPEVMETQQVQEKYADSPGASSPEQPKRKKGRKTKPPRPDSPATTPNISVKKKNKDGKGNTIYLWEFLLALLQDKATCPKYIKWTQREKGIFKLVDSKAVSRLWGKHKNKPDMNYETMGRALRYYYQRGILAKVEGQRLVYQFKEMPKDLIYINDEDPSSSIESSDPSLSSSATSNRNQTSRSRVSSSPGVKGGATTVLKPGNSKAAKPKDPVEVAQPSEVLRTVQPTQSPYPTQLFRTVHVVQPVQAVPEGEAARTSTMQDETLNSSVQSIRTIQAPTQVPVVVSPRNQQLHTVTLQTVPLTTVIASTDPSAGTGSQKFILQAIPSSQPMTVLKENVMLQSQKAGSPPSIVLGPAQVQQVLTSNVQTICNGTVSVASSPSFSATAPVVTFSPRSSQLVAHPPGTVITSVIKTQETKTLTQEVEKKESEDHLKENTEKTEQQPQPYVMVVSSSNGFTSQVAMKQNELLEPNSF
# SPIB, sequence (Q01892 whole entry): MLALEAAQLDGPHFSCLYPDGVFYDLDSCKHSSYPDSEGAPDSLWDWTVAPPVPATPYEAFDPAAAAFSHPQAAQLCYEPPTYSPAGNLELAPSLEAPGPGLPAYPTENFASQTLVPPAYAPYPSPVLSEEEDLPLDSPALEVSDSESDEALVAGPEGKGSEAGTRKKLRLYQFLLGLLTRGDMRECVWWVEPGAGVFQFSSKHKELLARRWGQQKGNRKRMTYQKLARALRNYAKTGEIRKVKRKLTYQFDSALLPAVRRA
sequence,measurement,setting,value
ACACTA,binding signal,FLI1,"1.11 fold enrichment (6-mer frequency, TF over GST control)"
same,binding signal,ELK1,"1.17 fold enrichment (6-mer frequency, TF over GST control)"
same,binding signal,GABPA,"1.13 fold enrichment (6-mer frequency, TF over GST control)"
same,binding signal,ERG,"1.12 fold enrichment (6-mer frequency, TF over GST control)"
same,binding signal,ELF1,"1.19 fold enrichment (6-mer frequency, TF over GST control)"
same,binding signal,EHF,"1.15 fold enrichment (6-mer frequency, TF over GST control)"
same,binding signal,SPI1,"1.11 fold enrichment (6-mer frequency, TF over GST control)"
same,binding signal,SPIB,"1.09 fold enrichment (6-mer frequency, TF over GST control)"
same,binding signal,ELK3,"1.1 fold enrichment (6-mer frequency, TF over GST control)"
